Test results published in PubChem BioAssay (NCATS).
Unmarked numbers belong to inactive results. No rule for the calls is given here.

Test system: HIV-1 nucleocapsid protein NCp7 (binding to TG oligonucleotide)
Experiment: HIV Nucleocapsid (AID 346);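 also: potency is for inhibitors that block NC binding and lower polarization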
Conditions: HIV-1 NC / fluorescein-TGTGTGTG probe, fluorescence polarization
In short: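 NCp7 100 nM + fluorescein TG4xF 10 nM; Hepes pH 7.5/250mM NaCl/1uM ZnCl2/0.004% PEG 20000; 1 hr RT; FP, 45 s exposure; oligo-only wells as negative control.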
Potency is read from the fitted curve at half-maximal effect.

| SMILES | Potency |
| --- | --- |
| CN(C)c1ccc(-c2nccc(NCc3ccccc3)n2)cc1 | > 20 µM |
| c1ccc(-c2ccc(N3CC[C@@]4(CCCNC4)C3)cc2)cc1 | > 20 µM |
| COc1ccccc1CNc1ccnc(-c2c(C)noc2C)n1 | > 20 µM |
| O=C(c1cc(C(F)(F)F)cc(C(F)(F)F)c1)N1CCC2(CC1)CN(c1ccncc1)C2 | > 20 µM |
| O=c1c(CCc2ccccc2)nc2cnc(N3CCOCC3)nc2n1CCc1ccccc1 | > 20 µM |
| O=C(c1ccco1)N1CCC2(CCN(Cc3ccncc3)CC2)CC1 | > 20 µM |
| c1csc(CNc2nc(-c3ccc4c(c3)OCO4)nc3ccccc23)c1 | > 20 µM |
| CS(=O)(=O)N1CCC[C@@]2(CCN(Cc3nccs3)C2)C1 | > 20 µM |
| CN(C)Cc1ccccc1-c1cncnc1NCc1ccccc1 | > 20 µM |
| O=C(c1cccc(F)c1)N1CCC2(CCN(Cc3ccccc3)CC2)CC1 | > 20 µM |
| COc1ccc(C(=O)N2CCC3(CCCN(Cc4ccc(C#N)cc4)C3)CC2)cc1 | > 20 µM |
| COc1ccc(CNc2ncnc3ccc(-c4ccccc4CN(C)C)cc23)c(OC)c1 | > 20 µM |
| COc1ccc2[nH]cc(CCNc3cc(-c4ccc5c(c4)OCO5)ncn3)c2c1 | > 20 µM |
| N#Cc1cccc(NC(=O)N2CC[C@@]3(CCCN(C(=O)c4cccc(F)c4)C3)C2)c1 | > 20 µM |
| COC(=O)N1CCC2(CCCN(c3ccncc3)C2)CC1 | > 20 µM |
| CCNc1ncc2nc(CCc3ccccc3)c(=O)n(C)c2n1 | > 20 µM |
| FC(F)(F)c1cc(CN2CC[C@@]3(CCCNC3)C2)cc(C(F)(F)F)c1 | > 20 µM |
| COc1cccc(Nc2ncc3nc(-c4cccs4)c(=O)n(Cc4cccs4)c3n2)c1 | > 20 µM |
| O=c1cnc2cnc(Oc3cccc(Cl)c3)nc2n1C1CC1 | > 20 µM |
| COc1ccccc1CN1CCC2(CC1)CCN(C(C)=O)CC2 | > 20 µM |
| Cc1ccccc1-c1cc(N(C)Cc2ccco2)ncn1 | > 20 µM |

| SMILES | Potency |
| --- | --- |
| COc1ccc(NC(=O)N2CCC3(CC2)CCN(C(=O)c2ccco2)CC3)cc1 | > 20 µM |
| COc1ccccc1CN1CCCC2(CCN(C(=O)c3cccc(F)c3)CC2)C1 | > 20 µM |
| CC(=O)N1CCC2(CCCN(c3ncccn3)C2)CC1 | > 20 µM |
| COc1cccc(-c2cc(NCc3ccc(OC)cc3OC)ncn2)c1 | > 20 µM |
| CN(C)c1ccnc(-c2ccccc2C(F)(F)F)n1 | > 20 µM |
| CN(C)c1ncc2nc(-c3cc(F)cc(F)c3)c(=O)n(CCC#N)c2n1 | > 20 µM |
| O=C(Nc1ccccc1)N1CC2(CCN(C(=O)c3ccco3)CC2)C1 | > 20 µM |
| N#CCCn1c(=O)cnc2cnc(Nc3ccccc3)nc21 | > 20 µM |
| N#Cc1ccccc1-c1ccc2ncnc(NCCN3CCOCC3)c2c1 | > 20 µM |
| N#Cc1ccc(CN2CC[C@@]3(CCCN(C(=O)c4ccco4)C3)C2)cc1 | > 20 µM |
| Cc1nc2cnc(N(C)C)nc2n(C[C@H]2CCCO2)c1=O | > 20 µM |
| COCCn1c(=O)c(-c2ccccc2)nc2cnc(Nc3cccc(OC)c3)nc21 | > 20 µM |
| O=c1c(-c2cccs2)nc2cnc(Oc3ccccc3)nc2n1-c1ccccc1 | > 4 µM |
| O=C(c1ccncc1)N1CCC2(CC1)CCN(C(c1ccccc1)c1ccccc1)CC2 | > 20 µM |
| CS(=O)(=O)N1CCC2(CCN(Cc3ccc(C#N)cc3)CC2)CC1 | > 20 µM |
| CN(Cc1ccco1)c1ncncc1-c1ccccc1Cl | > 20 µM |
| COc1ccc(C(=O)N2CCC3(CCN(Cc4ccccc4OC)CC3)CC2)cc1 | > 20 µM |
| O=C(Nc1cccc(F)c1)N1CC2(CCN(C(=O)c3cccc(F)c3)CC2)C1 | > 20 µM |
| Cn1c(=O)c(-c2ccc(F)cc2)nc2cnc(OCc3ccccc3)nc21 | > 20 µM |
| CN(C)c1ncc2nc(-c3ccc(Cl)cc3)c(=O)n(-c3ccccc3)c2n1 | > 4 µM |
| COc1ccc(-n2c(=O)c(-c3cc(F)cc(F)c3)nc3cnc(N4CCNCC4)nc32)cc1 | > 20 µM |

| SMILES | Potency |
| --- | --- |
| COCCNc1nc(-c2ccccc2Cl)nc2ccccc12 | > 20 µM |
| Cc1noc(C)c1-c1ccc2ncnc(N3CCOCC3)c2c1 | > 20 µM |
| c1csc(CNc2ncncc2-c2ccc3c(c2)OCO3)c1 | > 20 µM |
| CS(=O)(=O)Nc1cccc(-c2nc(N3CCOCC3)c3ccccc3n2)c1 | > 20 µM |
| COC(=O)N1CCC2(CC1)CCN(c1ccccn1)CC2 | > 20 µM |
| COc1ccc(C(=O)N2CCC3(CC2)CN(CC(C)C)C3)cc1 | > 20 µM |
| CN(C)c1ncc2nc(-c3ccccc3)c(=O)n(CCC#N)c2n1 | > 20 µM |
| O=C(c1cnccn1)N1CCC2(CC1)CN(c1ccncc1)C2 | > 20 µM |
| COc1ccc(NC(=O)N2CC[C@@]3(CCCN(C(=O)c4ccncc4)C3)C2)cc1 | > 20 µM |
| O=c1c(-c2cc(F)cc(F)c2)nc2cncnc2n1Cc1ccccc1Cl | > 20 µM |
| CN(Cc1ccco1)c1ncnc2ccc(-c3ccccc3C(F)(F)F)cc12 | > 20 µM |
| CC(C)NC(=O)N1CC2(CCN(C(=O)c3ccco3)CC2)C1 | > 20 µM |
| COCCNc1nc(-c2ccccc2C(F)(F)F)nc2ccccc12 | > 20 µM |
| O=c1c(-c2cccs2)nc2cnc(Oc3cccc(Cl)c3)nc2n1C1CC1 | > 20 µM |
| COc1ccc2[nH]cc(CCNc3ncncc3-c3ccccc3C(F)(F)F)c2c1 | > 20 µM |
| COc1ccc(-n2c(=O)c(-c3cccs3)nc3cnc(N4CCN(C)CC4)nc32)cc1 | > 20 µM |
| O=c1c(-c2cccc(F)c2)nc2cncnc2n1Cc1ccccc1Cl | > 20 µM |
| COc1ccccc1-c1cncnc1N1CCN(C)CC1 | > 20 µM |
| COc1ccccc1CNc1ccnc(-c2ccc3c(c2)OCO3)n1 | > 20 µM |
| Cc1cccc(CNc2ncnc3ccc(-c4cccc(NS(C)(=O)=O)c4)cc23)c1 | > 20 µM |
| COc1ccc2[nH]cc(CCNc3nc(-c4cccc(NS(C)(=O)=O)c4)nc4ccccc34)c2c1 | > 20 µM |

| SMILES | Potency |
| --- | --- |
| COc1ccc(NC(=O)N2CC3(CCN(C(=O)c4c(C)noc4C)CC3)C2)cc1 | > 20 µM |
| CN(Cc1ccco1)c1ccnc(-c2cccnc2)n1 | > 20 µM |
| CS(=O)(=O)N1CCC2(CCN(Cc3nccs3)CC2)CC1 | > 20 µM |
| CS(=O)(=O)Nc1cccc(-c2nc(NCc3cccs3)c3ccccc3n2)c1 | > 20 µM |
| O=c1c(-c2ccccc2)nc2cnc(N3CCNCC3)nc2n1Cc1cccs1 | > 20 µM |
| CN1CCN(c2ncncc2-c2ccccc2Cl)CC1 | > 20 µM |
| FC(F)(F)c1cc(CN2CCC3(CCNCC3)CC2)cc(C(F)(F)F)c1 | > 20 µM |
| O=C(c1ccncc1)N1CCC2(CCN(Cc3cc(C(F)(F)F)cc(C(F)(F)F)c3)CC2)CC1 | > 20 µM |
| CCNc1ncc2nc(-c3ccc(OC)cc3)c(=O)n(-c3ccc(OC)cc3)c2n1 | > 4 µM |
| COc1ccccc1CN1CCCC2(CCN(C(=O)c3cnccn3)CC2)C1 | > 20 µM |
| Cc1noc(C)c1C(=O)N1CCC2(CCN(Cc3ccccc3)CC2)CC1 | > 20 µM |
| Cn1cccc1C(=O)N1CCC2(CC1)CCN(c1ncccn1)CC2 | > 20 µM |
| O=c1c(-c2ccc(F)cc2)nc2cnc(N3CCNCC3)nc2n1Cc1cccs1 | > 20 µM |
| Cc1noc(C)c1C(=O)N1CCC2(CCCN(c3ccccn3)C2)CC1 | > 20 µM |
| COc1ncc2ncc(=O)n(C3CC3)c2n1 | > 20 µM |
| COc1ccc(Oc2ncc3nc(-c4cccc(C#N)c4)c(=O)n(C)c3n2)cc1 | > 20 µM |
| Cn1cccc1C(=O)N1CCC2(CCCN(Cc3ccc(C#N)cc3)C2)CC1 | > 20 µM |
| COC(=O)N1CCC2(CCN(Cc3ccc(C#N)cc3)CC2)CC1 | > 20 µM |
| O=c1cnc2cnc(N3CCNCC3)nc2n1Cc1ccc(F)cc1 | > 20 µM |
| CN(C)C(=O)c1ccc(-c2cncnc2N(C)Cc2ccco2)cc1 | > 20 µM |
